Measured values from ChEMBL document CHEMBL3988442, “University of Dundee, Small-Polar-MMV Screening Library” (2021).
Values joined by “and” are separate entries in the source; they are usually repeats but may differ in a detail not shown here. Identical values can stand only once. Out of some 67,000 compounds screened, about 40 (0.06%) showed an effect of 50% or more. Only a selection was taken, and strong results are over-represented in it overall.

molecular target: T1, Coenzyme A biosynthesis bifunctional protein CoaBC (Mycobacterium tuberculosis (strain ATCC 25618 / H37Rv)) (UniProt P9WNZ1); assay: Biomol Green assay for MtCoaBC inhibitor, OD650 read; assay type: functional; set-up: scale not given: in the data most compounds retested in dose-response had high values; conditions: 30 µM
T1 sequence (whole entry): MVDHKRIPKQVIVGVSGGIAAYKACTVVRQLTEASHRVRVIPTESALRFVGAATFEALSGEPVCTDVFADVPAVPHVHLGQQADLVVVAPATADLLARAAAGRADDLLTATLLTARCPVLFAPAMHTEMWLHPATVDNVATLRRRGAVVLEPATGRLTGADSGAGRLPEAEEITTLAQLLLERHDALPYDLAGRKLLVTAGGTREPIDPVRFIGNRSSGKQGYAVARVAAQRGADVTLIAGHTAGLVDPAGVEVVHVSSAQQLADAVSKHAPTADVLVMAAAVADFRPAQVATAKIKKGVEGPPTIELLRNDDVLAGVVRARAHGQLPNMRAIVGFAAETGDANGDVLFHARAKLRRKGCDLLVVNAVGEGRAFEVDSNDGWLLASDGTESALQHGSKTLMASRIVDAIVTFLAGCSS

Structure (SMILES)	Percent Effect
O=C1N[C@@H]2CCN(C(=O)C3CCC3)[C@@H]2C(=O)N1c1ccc(F)cc1	0.226%
O=C([C@@H]1C[C@@H]2CCN(c3cccc(F)c3)C[C@H]2O1)N1CCCC1	-8.02%
Cc1cc(N2CCC(O)CC2)nc(C)n1	11.1%
COC1CCN(CCNC(=O)NC(C)c2cccc(Cl)c2)CC1 (stereo not given)	-0.455%
COCCN1CC[C@@H]2CN(Cc3cccnc3OC)C[C@@H]2C1	-0.364%
COCCC(=O)NC[C@H]1CC[C@H](C(c2ccccn2)N(C)C)CC1 (stereo not given in full)	-1.84%
O=C(O)c1cc(-n2cc3c(n2)CCC3)cc(S(=O)(=O)N2CCOCC2)c1	-5.92%
CN(C)c1ncc2c(n1)CN(C1CC(C)(C)NC(C)(C)C1)C2=O	0.231%
COCC(C)N1CCN(CCc2ccc3c(c2)CCO3)CC1 (stereo not given)	4.17%
CN(Cc1cnccn1)C(=O)[C@@]12CNC[C@@H]1CN(Cc1ccccc1)C2	2.15%
CCOCC1CCN(C(=O)C(c2c(F)cccc2F)N(C)C)CC1 (stereo not given)	-0.163%
Cc1ccc(NS(=O)(=O)c2cnn(-c3ccccc3)c2)c(C(=O)O)c1	64.4% and 43.6%
O=C(c1ccc[nH]1)N1C[C@H]2CN(Cc3cccc(F)c3)C(=O)[C@H]2C1	8.74%
CCOCC1CN(C(=O)C2=CCCC2)Cc2cnn(CC)c21 (stereo not given)	12.8%
CN1CCCCC1c1cncc(N2CCC(O)CC2)n1 (stereo not given)	-0.526%
Cc1cccc(CN2C(=O)C[C@H]3[C@@H]2CCN3Cc2ccc(F)cc2)n1	9.41%
O=S(=O)(CCCn1cncn1)Cc1cccc(F)c1	3.23%
CC(C)C(NC(=O)NCC1CC1)c1nnc2n1CCC2 (stereo not given)	-0.508%
COc1cc(N2CCC[C@]3(C(=O)O)CN(C(C)C)C[C@@H]3C2)ncn1	-10.7%
O=C(NC1CCC1)[C@@H]1C[C@@H]2CCN(Cc3ccncc3)C[C@H]2O1	4.7%
Cn1cc(CN2CC[C@@H]3[C@@H]2CCN3C(=O)c2cccc(F)c2)cn1	5.07%
CN1CCC(C)(CNC(=O)c2ccc(SCc3cccnc3)cc2)CC1	-1.65%
O=C(NC1CC1)[C@@H]1CCO[C@@H]2CCN(C3CCCC3)C[C@H]21	7.17%
CCc1nc2n(n1)CC(NCc1cc(OC)c3c(c1)OCO3)CC2 (stereo not given)	-7.88%

Structure (SMILES)	Percent Effect
Cc1cnn(CC2CCCN2Cc2nnc(Cc3ccccc3)o2)c1 (stereo not given)	0.119%
Cc1ccc(N2CC[C@@]3(O)CCN(S(C)(=O)=O)C[C@H]3C2)nn1	-0.123%
O=C1CO[C@@H]2CNC[C@H]2N1CC1CC1	0%
CC(=O)N1[C@H](Cn2cncn2)C[C@@H]2CN(c3ccc(C)nn3)CC[C@@H]21	6.82%
CC(=O)Nc1ccc(Oc2ccc(CN3CCCC3)cc2F)cc1	9.5%
O=C(NCC1CC1)[C@@H]1CCO[C@@H]2CCN(c3ncccn3)C[C@@H]21	0.323%
O=C(COC[C@@H]1CC[C@H]2[C@H](CCN2Cc2ccco2)O1)N1CCCC1	9.53%
COCCC(Cc1cccc(Br)c1)C(N)=O (stereo not given)	4.72%
Cc1cccc(CN2C[C@@H]3OCCN(C)[C@@H]3C2)n1	4.44%
CC(=O)c1cccc(NS(=O)(=O)c2cc(C)c(C(=O)O)s2)c1	-3%
Cc1ccc(CN2CCOCC2c2[nH]ncc2C)cn1 (stereo not given)	-2.47%
Cc1cc(CN2C[C@@H]3CCCO[C@@H]3[C@H](N(C)C(C)C)C2)no1	9.94%
Cc1cc(S(=O)(=O)Nc2cccc(I)c2)sc1C(=O)O	2.58%
O=C(NCCc1cccs1)[C@H]1CO[C@H]2CCN(C3CCC3)C[C@H]2C1	6.17%
CNC(=O)[C@H]1C[C@@H]2CN(C(=O)c3ccncc3)C[C@@H]2N1S(C)(=O)=O	2.59%
CC(C)CC(=O)N1CC[C@@H]2CN(CC(=O)N(C)C)S(=O)(=O)[C@@H]2CC1	2.32%
Cc1noc(C)c1C(=O)N1CC[C@H]2C[C@@H](c3ccncn3)O[C@@H]2C1	-0.386%
Cc1ccc(N2CC[C@H]3OCC[C@@]3(C(=O)N(C)C)C2)nn1	2.24%
O=C(NC1CC1)[C@@H]1CCO[C@@H]2CCN(Cc3ccsc3)C[C@H]21	8.23%
CCS(=O)(=O)N1C[C@H]2CN(Cc3cccc(F)c3)C(=O)[C@H]2C1	-7.25%
C[C@H]1C[C@H]2CN(C(=O)c3ccncn3)CC[C@@H]2O1	3.76%
Cc1nc(-c2ccc(CC(=O)N3CCN(C(=O)C4CC4)CC3)cc2)cs1	-8.67%
Cc1cccc(CN2C[C@H]3CCC[C@@]3(COCc3csc(C)n3)C2)n1	3.06%
COc1cc(C2CC(=O)c3c(O)cc(O)cc3O2)ccc1O (stereo not given)	7%

Structure (SMILES)	Percent Effect
CC(NC(=O)CN1CCCC1=O)c1ccc(Cl)s1 (stereo not given)	-0.806%
Cc1noc([C@H]2C[C@@H]3CCN(CC4CCOCC4)C[C@H]3O2)n1	14.2%
CC(C)CC(NC(=O)c1ccco1)c1nc2cccnc2n1C (stereo not given)	-9.45%
Cc1ccc2[nH]c(CO[C@H]3CN(C(=O)C4CC4)C[C@H]3F)nc2c1	5.96%
Cc1ccccc1CC(=O)N1C[C@@H]2COC[C@]2(CN(C)C)C1	-10.9%
CCc1ncncc1C(=O)NCCNS(=O)(=O)c1ccc(C)cc1	3.17% and 20.9%
CC(C)CN1CC[C@@H]2[C@@H]1CCN2S(=O)(=O)c1cn(C)cn1	4.68%
O=C1CC(c2ccccc2)c2sc(C(=O)O)c(-c3ccccc3)c2N1 (stereo not given)	-0.766%
COC1CCN(CCNC(=O)NCC(C)c2cccc(C)c2)CC1 (stereo not given)	-16.8%
Cc1occc1C(=O)N1C[C@H]2CCCC(OCc3cccnc3)[C@H]2C1 (stereo not given in full)	7.49%
CC1CCN(C[C@H]2CN3CC[C@H]2C[C@@H]3CNC(=O)c2ccco2)CC1	-15.2%
O=C1OCCN1CC(=O)N1C[C@H]2CC[C@@H]1CN(C(=O)c1cccnc1)C2	7.56%
Cc1ncsc1CN1C[C@@H]2COC[C@]2(COc2ccc(C#N)cn2)C1	2.8%
CC(C)N(Cc1ccc(Cl)c(Cl)c1)C(=O)Cn1cncn1	5.66%
O=C(c1ccncc1)N1C[C@@H](OCc2cccnc2)[C@H]2OCCC[C@H]21	4.2%
CN1C(=O)CO[C@H]2CN(C(=O)Nc3ccc(F)cc3)C[C@H]21	9.63%
CCCS(=O)(=O)N1C[C@@H]2CN(Cc3cnn(C)c3)CCO[C@@H]2C1	4%
CN(Cc1nnc2n1CCC2)S(=O)(=O)c1cc(Br)ccc1Br	3.23%
O=C(C1CC1)N1CCN2C[C@H](c3ccccc3)[C@@H](CO)[C@H]2C1	-2.91%
O=C(COCCOc1ccccc1)NC1CCN(c2ncccn2)CC1	-6.77%
CN(C)c1ncc(C(=O)N2C[C@H]3C[C@H](Oc4ccccc4)C[C@H]3C2)cn1	12.4%
CCO[C@H]1CN(C(=O)c2ccnnc2)[C@@H]2COC[C@H]12	-7.56%
